In PubChem BioAssay (Tox21):
Values without a mark were called inactive. Inconclusive results are not listed. A call without a number means that no potency is given here. Active and inactive are the calls of the source. Unless noted, the call rests on the fitted dose curve; in most records, active means well fitted curve in the direction sought with a large enough effect in the repeat runs; inconclusive means weak or mixed curves; inactive means no such curve, though single readings can be large; an effect the other way counts as inactive or inconclusive.

Key:
[1] = qHTS RealTime-Glo MT Cell Viability Assay in HepG2 cells - 0 hour (AID 1224889); further: nearly all actives have a fitted effect of over 50% in size
Outline: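 HepG2 cells were seeded at 600 cells/well together with NanoLuc luciferase and a cell-permeant prosubstrate, preincubated 5 h at 37 C/5% CO2, then pin-dosed with compounds in DMSO. Nonlytic luminescence from viable cells was read at each time point.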

[2] = A CellTox Green Cytotoxicity Assay to monitor cytotoxicity in HepG2 cells - 8 hour (AID 1224890); further: nearly all actives have a fitted effect of over 45% in size; further: potency means the concentration at half of the fitted maximal effect
Outline: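 Using 1536-well format, dye-containing HepG2 suspension was seeded, allowed 5 h at 37 C/5% CO2, dosed by pintool with compounds, positive and negative controls, and imaged for fluorescence across 40 h.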

[3] = qHTS assay to identify small molecule antagonists of the estrogen receptor alpha (ER-alpha) signaling pathway using the BG1 cell line in the presence of 0.1 nM 17-beta-estradiol - cell viability counter screen (AID 1259241); further: nearly all actives have a fitted effect of over 40% in size
Outline: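 VM7Luc4E2 cells (endogenous full-length ER-alpha, 4xERE-luciferase), cultured 5 days in charcoal-stripped serum, exposed to compounds with 0.1 nM 17beta-estradiol (final) for 22 hr at 37C. Viability read in same wells as live-cell protease fluorescence after 30 min.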

[4] = qHTS assay to identify small molecule antagonists of the androgen receptor (AR) signaling pathway using the MDA cell line in the presence of 0.5 nM R1881 - cell viability counter screen (AID 1259242); further: nearly all actives have a fitted effect of over 45% in size
Outline: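 Viability of MDA-kb2 cells was multiplexed with the luciferase AR readout; after 16 hr with compounds and R1881 at 0.5 nM final, CellTiter-Fluor fluorescence was recorded.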

[5] = biological target: Estrogen receptor (Homo sapiens) (UniProt P03372); assay: qHTS assay to identify small molecule antagonists of the estrogen receptor alpha (ER-alpha) signaling pathway using the BG1 cell line in the presence of 0.1 nM 17-beta-estradiol (AID 1259244); further: nearly all actives have a fitted effect of over 50% in size
Outline: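 Estradiol at 0.1 nM (final) stimulates the endogenous ER-alpha of VM7Luc4E2 cells carrying an ERE-driven luciferase; compounds are co-incubated 22 h at 37C and luciferase output quantified by luminescence.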

[6] = qHTS assay to identify small molecule HDAC inhibitors (AID 1259364);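 further: wild-type HCT-116 cells with endogenous class I/II HDAC activity; top concentration of the series differs between compounds; nearly all actives have a fitted effect of over 45% in size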
Outline: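 Read-out: luminescence of HDAC-Glo I/II reagent, 30 min RT, reflecting class I/II deacetylase activity in whole HCT-116 cells pre-exposed 2 h to DMSO-dissolved compounds.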

[7] = qHTS assay to identify small molecule HDAC inhibitors - cell viability counter screen (AID 1259365); further: series mostly up to about 92 µM; nearly all actives have a fitted effect of over 50% in size
Outline: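 Wild-type HCT-116 cells, 1,500/well, cultured overnight, then compound-treated 2 h at 37 C. Viability measured as ATP luminescence with CellTiter-Glo after 30 min at room temperature.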

[8] = qHTS assay to identify small molecule agonists of the sonic hedgehog signaling (Shh) pathway - cell viability counter screen (AID 1259366); further: nearly all actives have a fitted effect of over 50% in size
Outline: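 NIH/3T3-derived Gli1-Luc reporter cells, 2,000 per well, received compound after 4 h and were treated about 23 h at 37C. Viability measured in the same wells by CellTiter-Fluor fluorescence after 1 h.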

[9] = qHTS assay to identify small molecule antagonists of the sonic hedgehog signaling (Shh) pathway - cell viability counter screen (AID 1259367); further: nearly all actives have a fitted effect of over 55% in size
Outline: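 Cells: 3T3 Gli1-Luc, 2,000/well, 4 hr pre-incubation. Compounds in DMSO, then conditioned medium. Incubation 24 hr, 37C, 5% CO2. CellTiter-Fluor at 23 hr, 1 hr, fluorescence.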

[10] = qHTS assay to identify small molecule agonists of the sonic hedgehog signaling (Shh) pathway (AID 1259368; calls by dose curve;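 further: NIH/3T3-derived 3T3Gli1-Luc cells carrying a stable Gli1-driven firefly luciferase reporter; series mostly up to about 92 µM; nearly all actives have a fitted effect of over 15% in size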)
Outline: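 A Gli1 transcriptional response element controlled firefly luciferase in 3T3Gli1-Luc cells. Compounds and a positive control were added 4 hr after plating, and cells were incubated a further 24 hr at 37 C before luminescence detection.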

[11] = qHTS assay to identify small molecule antagonists of the sonic hedgehog signaling (Shh) pathway (AID 1259369; calls by dose curve; further: nearly all actives have a fitted effect of over 45% in size; further: potency means the concentration at half of the fitted maximal effect)
Outline: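 For antagonist detection, the reporter line received test compounds together with conditioned medium, incubated 24hr at 37 C, 5% CO2, then luminescence was recorded following 30min room-temperature luciferase reagent incubation.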

[12] = biological target: Estrogen receptor beta (Homo sapiens) (UniProt Q92731); assay: qHTS assay to identify small molecule agonists of the estrogen receptor beta (ER-beta) signaling pathway (AID 1259377; active means well fitted activation curve with a large enough effect in the signal ratio in the repeat runs, not every such curve was filed as active; the % refers to the signal ratio)
Outline: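 ER-beta-UAS-bla HEK293T cells in medium with 2% charcoal-stripped FBS were exposed to compounds for 16 h at 37C. Beta-lactamase reporter activity was read as fluorescence after 2 h with LiveBLAzer B/G FRET substrate at room temperature.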

[13] = biological target: Estrogen receptor beta (Homo sapiens) (UniProt Q92731); assay: qHTS assay to identify small molecule antagonists of the estrogen receptor beta (ER-beta) signaling pathway (AID 1259378; active means well fitted inhibition curve with a large enough effect in the signal ratio in the repeat runs, not every such curve was filed as active; the % refers to the signal ratio)
Outline: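 Antagonist mode: compounds added to beta-lactamase reporter HEK293T ER-beta-UAS cells stimulated with E2 (1nM final), 16 hr at 37C. LiveBLAzer B/G FRET substrate, 2 hours room temperature, fluorescence read-out.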

[14] = qHTS assay to identify small molecule agonists of the androgen receptor (AR) signaling pathway in the presence of an antagonist - cell viability counter screen (AID 1259379);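 further: MDA-kb2 human breast cancer cells carrying an MMTV luciferase reporter; series mostly up to about 92 µM; nearly all actives have a fitted effect of over 25% in size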
Outline: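 Seed MDA-kb2 at 3,000 cells/well; incubate 5 hr, 37C, 0% CO2. Add nilutamide to 3.0uM final, then pin compounds at 15 concentrations. Incubate 16 hr. Add CellTiter-Fluor at 15 hr, read fluorescence after 1 hr.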

[15] = qHTS assay to identify small molecule agonists of the estrogen receptor beta (ER-beta) signaling pathway - cell viability counter screen (AID 1259380); further: nearly all actives have a fitted effect of over 30% in size
Outline: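 CellTiter-Glo read, 30 min RT, same wells as bla assay; cells ER-beta-UAS-bla HEK293T; 16 hr compound, 37C; medium 2% charcoal-stripped FBS.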

[16] = qHTS assay to identify small molecule antagonists of the estrogen receptor beta (ER-beta) signaling pathway - cell viability counter screen (AID 1259382);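 further: HEK293T cells carrying ER-beta-UAS-bla reporter stimulated with estradiol; series mostly up to about 92 µM; nearly all actives have a fitted effect of over 55% in size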
Outline: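 In this multiplexed counter screen, cells were seeded at 2,000 per well in medium with 2% charcoal-stripped FBS and incubated 6 hr before compound and 1nM final E2 were added. Sixteen hours later, ATP-based luminescence reported viability.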

[17] = A CellTox Green Cytotoxicity Assay to monitor cytotoxicity in HEK293 cells - 16 hour (AID 1224888); further: nearly all actives have a fitted effect of over 35% in size
Outline: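 Fluorescence intensity, read at 0, 8, 16, 24, 32 and 40 h of compound treatment, reflected dye binding to DNA of dead HEK293 cells; compounds (23 nL, DMSO) were added 5 h after plating cells with reagent.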

[18] = qHTS assay to identify small molecule phospholipidosis (PLD) inducers (AID 1259344; active means well fitted curve in the direction sought with a large enough effect; an effect the other way counts as inactive or inconclusive)
Outline: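 Phospholipidosis is scored by imaging LipidTOX-stained pits in HepG2 cells exposed to compound for 24 h at 37 C; pit counts and integrated intensities per well and per cell serve as outputs.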

[19] = biological target: Androgen receptor (Homo sapiens) (UniProt P10275); assay: qHTS assay to identify small molecule antagonists of the androgen receptor (AR) signaling pathway using the MDA cell line in the presence of 0.5 nM R1881 (AID 1259243); further: nearly all actives have a fitted effect of over 50% in size
Outline: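 Reporter cells cultured without CO2 receive test chemicals, then 0.5 nM R1881 final; after 16 hr at 37C, ONE-Glo is added and light output recorded.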

[20] = biological target: Androgen receptor (Homo sapiens) (UniProt P10275); assay: qHTS assay to identify small molecule agonists of the androgen receptor (AR) signaling pathway in the presence of an antagonist (AID 1259381; calls by dose curve; further: nearly all actives have a fitted effect of over 15% in size)
Outline: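 Test compounds at 15 concentrations were incubated for 16hr with MDA-kb2 reporter cells in presence of 3.0uM nilutamide (final). Signal: ONE-Glo luciferase luminescence.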

Chain of Estrogen receptor beta (Homo sapiens) (Q92731 whole entry, looked up): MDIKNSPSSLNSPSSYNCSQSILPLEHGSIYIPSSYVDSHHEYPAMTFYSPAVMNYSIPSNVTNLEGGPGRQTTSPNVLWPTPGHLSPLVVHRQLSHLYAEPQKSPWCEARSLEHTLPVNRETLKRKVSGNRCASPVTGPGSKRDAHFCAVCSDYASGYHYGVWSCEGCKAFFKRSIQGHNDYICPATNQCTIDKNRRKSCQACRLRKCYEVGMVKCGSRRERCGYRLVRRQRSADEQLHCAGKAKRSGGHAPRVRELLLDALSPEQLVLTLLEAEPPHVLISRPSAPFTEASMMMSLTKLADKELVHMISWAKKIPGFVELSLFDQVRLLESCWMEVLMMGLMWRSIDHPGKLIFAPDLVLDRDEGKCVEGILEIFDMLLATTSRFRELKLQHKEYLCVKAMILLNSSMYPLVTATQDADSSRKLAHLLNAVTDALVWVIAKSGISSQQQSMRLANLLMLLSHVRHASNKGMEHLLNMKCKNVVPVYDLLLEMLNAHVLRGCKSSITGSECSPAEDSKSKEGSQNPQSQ
Chain of Estrogen receptor (Homo sapiens) (P03372 whole entry, looked up): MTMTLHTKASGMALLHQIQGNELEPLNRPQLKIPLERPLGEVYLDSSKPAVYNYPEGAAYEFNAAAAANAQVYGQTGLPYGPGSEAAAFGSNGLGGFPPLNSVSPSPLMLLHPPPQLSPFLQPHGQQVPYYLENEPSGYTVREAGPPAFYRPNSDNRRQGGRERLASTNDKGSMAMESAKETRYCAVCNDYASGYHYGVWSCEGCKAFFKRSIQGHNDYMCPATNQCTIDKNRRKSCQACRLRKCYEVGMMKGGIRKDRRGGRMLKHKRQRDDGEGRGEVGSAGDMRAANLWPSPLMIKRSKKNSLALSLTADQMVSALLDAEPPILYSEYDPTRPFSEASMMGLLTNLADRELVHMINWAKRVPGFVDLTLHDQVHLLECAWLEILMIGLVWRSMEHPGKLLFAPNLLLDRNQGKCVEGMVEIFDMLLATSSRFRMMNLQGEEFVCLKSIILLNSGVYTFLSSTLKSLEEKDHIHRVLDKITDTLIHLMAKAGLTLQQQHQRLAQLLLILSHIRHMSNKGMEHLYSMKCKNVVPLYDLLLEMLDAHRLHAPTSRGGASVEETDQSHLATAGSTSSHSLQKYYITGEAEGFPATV
Chain of Androgen receptor (Homo sapiens) (P10275 whole entry, looked up): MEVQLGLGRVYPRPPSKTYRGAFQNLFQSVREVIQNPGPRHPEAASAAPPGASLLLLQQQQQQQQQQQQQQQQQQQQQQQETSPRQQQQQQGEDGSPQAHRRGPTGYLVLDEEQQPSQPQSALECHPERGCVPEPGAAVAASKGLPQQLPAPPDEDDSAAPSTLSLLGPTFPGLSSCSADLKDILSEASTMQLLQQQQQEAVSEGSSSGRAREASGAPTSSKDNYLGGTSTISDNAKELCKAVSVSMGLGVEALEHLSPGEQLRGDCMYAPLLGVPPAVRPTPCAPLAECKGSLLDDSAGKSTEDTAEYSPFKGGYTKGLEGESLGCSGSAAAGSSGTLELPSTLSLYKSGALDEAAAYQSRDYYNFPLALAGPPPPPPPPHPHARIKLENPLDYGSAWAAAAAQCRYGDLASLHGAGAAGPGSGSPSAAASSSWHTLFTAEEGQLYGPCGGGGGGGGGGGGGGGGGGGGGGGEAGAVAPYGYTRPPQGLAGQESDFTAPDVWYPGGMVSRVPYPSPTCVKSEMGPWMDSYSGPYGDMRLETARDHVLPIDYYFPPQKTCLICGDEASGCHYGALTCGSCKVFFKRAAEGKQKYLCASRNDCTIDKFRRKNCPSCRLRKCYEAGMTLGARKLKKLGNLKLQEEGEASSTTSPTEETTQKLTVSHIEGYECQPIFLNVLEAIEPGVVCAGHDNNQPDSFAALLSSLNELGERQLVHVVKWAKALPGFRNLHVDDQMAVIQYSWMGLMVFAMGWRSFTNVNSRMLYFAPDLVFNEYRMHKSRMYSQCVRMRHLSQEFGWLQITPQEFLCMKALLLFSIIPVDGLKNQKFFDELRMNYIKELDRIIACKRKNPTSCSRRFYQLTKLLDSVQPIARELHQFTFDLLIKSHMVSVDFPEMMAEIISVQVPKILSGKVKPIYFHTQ

Compound | Potency [1] | Potency [2] | outcome [3] | outcome [4] | outcome [5] | Potency [6] | outcome [7] | outcome [8] | outcome [9] | outcome [10] | Potency [11] | Potency [12] | Potency [13] | outcome [14] | outcome [15] | outcome [16] | Potency [17] | outcome [18] | Potency [19] | outcome [20]
Cc1ccc(N)cc1S(=O)(=O)O | inactive | inactive | inactive | inactive | inactive | inactive | inactive | inactive | inactive | inactive | inactive | inactive | inactive | inactive | inactive | inactive |  |  |  | 
CC(C)OC(=O)OCOP(=O)(CO[C@H](C)Cn1cnc2c(N)ncnc21)OCOC(=O)OC(C)C | inactive | inactive |  |  | inactive | inactive | inactive | inactive |  | inactive | inactive | inactive | inactive | inactive | inactive | inactive | inactive | inactive |  | 
O=[N+]([O-])c1c(Cl)cc(Cl)cc1Cl | inactive | inactive | inactive | inactive |  | inactive | inactive | inactive | inactive | inactive | inactive | inactive | inactive |  | inactive | inactive |  |  |  | 
C[C@H]1[C@@H](c2ccccc2)NC(=O)N1C | inactive | inactive |  |  | inactive | inactive | inactive | inactive | inactive |  | inactive | inactive | inactive |  | inactive | inactive | inactive |  |  | 
COc1c2occc2c(OC)c2c(=O)cc(C)oc12 | inactive | inactive |  | inactive |  | inactive | inactive | inactive | inactive | inactive | 11.9 µM (active) |  |  | inactive | inactive |  | inactive | inactive |  | 
CCC(C(=O)OCCN1CCOC(c2ccccc2)C1C)c1ccccc1 (stereo unspecified) | inactive | inactive |  | inactive | inactive | inactive | inactive |  | inactive | inactive |  |  |  | inactive | inactive | inactive | inactive |  |  | 
CCC(C)C(=O)OCCc1ccccc1 (stereo unspecified) | inactive | inactive |  | inactive | inactive |  |  | inactive | inactive |  |  |  |  | inactive | inactive | inactive | inactive |  |  | 
CCCCCC/C=C/C(=O)OC | inactive | 49 µM (active) | inactive | inactive |  | inactive | inactive | inactive |  | inactive | inactive | inactive | inactive | inactive |  | inactive |  |  |  | 
CCCc1ccc(O)cc1 | inactive |  | inactive | inactive | inactive | inactive | inactive | inactive |  | inactive | inactive | inactive | inactive |  | inactive | inactive | inactive |  |  | 
O=C=NCC1CCCC(CN=C=O)C1 (stereo unspecified) | inactive | inactive |  | inactive | inactive |  | inactive | inactive | inactive | inactive | inactive | inactive |  |  |  | inactive | inactive |  |  | 
COC(=O)CCCCC(=O)O | inactive | inactive |  |  | inactive | inactive | inactive | inactive | inactive | inactive | inactive |  |  | inactive | inactive | inactive | inactive |  |  | 
CN(C)CC/C=C1/c2ccccc2COc2ccc(CC(=O)O)cc21 |  | inactive |  | inactive |  | inactive | inactive | inactive |  | inactive |  | inactive | inactive | inactive |  | inactive | inactive | inactive |  | 
Cc1ccc(C(C)NC(=O)[C@@H](NC(=O)OC(C)C)C(C)C)cc1 (stereo partly specified) |  | inactive | inactive | inactive |  |  |  | inactive | inactive | inactive | inactive |  |  | inactive | inactive | inactive | inactive |  |  | 
CC(C)(C)NC[C@H](O)COc1cccc2c1CCCC2=O | inactive | inactive | inactive | inactive | inactive | inactive | inactive | inactive | inactive | inactive |  | inactive | inactive | inactive | inactive | inactive |  | inactive |  | 
CCCC(=O)OCCC(C)CCC=C(C)C (stereo unspecified) |  | inactive | inactive | inactive |  | inactive | inactive | inactive | inactive | inactive |  | inactive | inactive | inactive | inactive | inactive | inactive |  |  | 
CCCCCc1cccc(=O)o1 | inactive | inactive | inactive | inactive | inactive | inactive |  | inactive | inactive | inactive | inactive | inactive | inactive | inactive | inactive |  |  |  |  | 
CCC(=O)c1c(O)cc(O)cc1O | inactive | inactive | inactive |  | inactive | inactive | inactive | inactive | inactive |  | inactive |  | inactive | inactive |  |  |  | inactive | inactive | inactive
